Measured values taken from PubChem BioAssay (Tox21).
A number with no mark means an inactive call. Results filed as inconclusive are left out. Entries that show only a call come without a potency. The source made the active and inactive calls. Unless noted, the call rests on the fitted dose curve; in most records, active means well fitted curve in the direction sought with a large enough effect in the repeat runs; inconclusive means weak or mixed curves; inactive means no such curve, though single readings can be large; an effect the other way counts as inactive or inconclusive.

What was measured:
[1] = qHTS assay to identify small molecule agonists of the sonic hedgehog signaling (Shh) pathway (AID 1259368; calls by dose curve;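 further: NIH/3T3-derived 3T3Gli1-Luc cells carrying a stable Gli1-driven firefly luciferase reporter; series mostly up to about 92 µM; nearly all actives have a fitted effect of over 15% in size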)
Outline: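 Luminescent signal was taken as a measure of Gli1-controlled luciferase expression in stably transfected NIH/3T3-derived cells that had been treated for 24 hr with compounds delivered in DMSO.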

[2] = biological target: Estrogen receptor beta (Homo sapiens) (UniProt Q92731); assay: qHTS assay to identify small molecule agonists of the estrogen receptor beta (ER-beta) signaling pathway (AID 1259377; active means well fitted activation curve with a large enough effect in the signal ratio in the repeat runs, not every such curve was filed as active; the % refers to the signal ratio)
Chain of Estrogen receptor beta (Homo sapiens) (Q92731 whole entry, looked up): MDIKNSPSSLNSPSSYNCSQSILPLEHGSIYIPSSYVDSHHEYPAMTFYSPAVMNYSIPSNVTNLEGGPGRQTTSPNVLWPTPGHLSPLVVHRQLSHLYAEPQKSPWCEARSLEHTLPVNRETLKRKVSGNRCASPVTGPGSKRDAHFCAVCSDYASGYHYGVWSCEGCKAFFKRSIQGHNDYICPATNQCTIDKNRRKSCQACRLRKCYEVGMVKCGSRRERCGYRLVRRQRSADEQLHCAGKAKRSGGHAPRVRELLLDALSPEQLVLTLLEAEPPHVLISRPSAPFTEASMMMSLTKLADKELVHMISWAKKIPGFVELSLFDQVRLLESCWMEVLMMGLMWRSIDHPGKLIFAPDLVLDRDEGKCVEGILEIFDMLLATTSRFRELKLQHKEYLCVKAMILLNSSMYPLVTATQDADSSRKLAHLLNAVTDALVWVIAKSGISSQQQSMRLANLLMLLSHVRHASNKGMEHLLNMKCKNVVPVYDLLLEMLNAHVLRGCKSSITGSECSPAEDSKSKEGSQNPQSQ
Outline: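 In HEK293T cells bearing a UAS-beta-lactamase reporter under ER-beta control, DMSO-delivered compounds were incubated for 16 hr at 37C. Activity was detected as fluorescence 2 hours after LiveBLAzer B/G FRET substrate addition.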

[3] = qHTS assay to identify small molecule agonists of the androgen receptor (AR) signaling pathway in the presence of an antagonist - cell viability counter screen (AID 1259379); further: nearly all actives have a fitted effect of over 25% in size; further: potency means the concentration at half of the fitted maximal effect
Outline: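 In MDA-kb2 cells (human breast carcinoma, MMTV-luciferase), compounds at 15 concentrations plus 3.0uM nilutamide; 16 hr, 37C, 0% CO2; CellTiter-Fluor fluorescence read for viability.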

[4] = qHTS assay to identify small molecule agonists of the estrogen receptor beta (ER-beta) signaling pathway - cell viability counter screen (AID 1259380); further: nearly all actives have a fitted effect of over 30% in size; further: potency means the concentration at half of the fitted maximal effect
Outline: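 Viability of ER-beta-UAS-bla HEK293T cells was determined by CellTiter-Glo luminescence following 16 hr treatment with test compounds at 37C.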

[5] = qHTS assay to identify small molecule antagonists of the estrogen receptor beta (ER-beta) signaling pathway - cell viability counter screen (AID 1259382); further: nearly all actives have a fitted effect of over 55% in size; further: potency means the concentration at half of the fitted maximal effect
Outline: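 Tox21 10K library tested in qHTS format on ER-beta-bla HEK293T cells stimulated with 1nM E2; 16 hr treatment at 37C. Same-well CellTiter-Glo luminescence served as the cell viability measure.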

[6] = biological target: Estrogen receptor (Homo sapiens) (UniProt P03372); assay: qHTS assay to identify small molecule agonists of the estrogen receptor alpha (ER-alpha) signaling pathway in the presence of an antagonist (AID 1259383; calls by dose curve; further: top concentration of the series differs between compounds; nearly all actives have a fitted effect of over 15% in size)
Chain of Estrogen receptor (Homo sapiens) (P03372 whole entry, looked up): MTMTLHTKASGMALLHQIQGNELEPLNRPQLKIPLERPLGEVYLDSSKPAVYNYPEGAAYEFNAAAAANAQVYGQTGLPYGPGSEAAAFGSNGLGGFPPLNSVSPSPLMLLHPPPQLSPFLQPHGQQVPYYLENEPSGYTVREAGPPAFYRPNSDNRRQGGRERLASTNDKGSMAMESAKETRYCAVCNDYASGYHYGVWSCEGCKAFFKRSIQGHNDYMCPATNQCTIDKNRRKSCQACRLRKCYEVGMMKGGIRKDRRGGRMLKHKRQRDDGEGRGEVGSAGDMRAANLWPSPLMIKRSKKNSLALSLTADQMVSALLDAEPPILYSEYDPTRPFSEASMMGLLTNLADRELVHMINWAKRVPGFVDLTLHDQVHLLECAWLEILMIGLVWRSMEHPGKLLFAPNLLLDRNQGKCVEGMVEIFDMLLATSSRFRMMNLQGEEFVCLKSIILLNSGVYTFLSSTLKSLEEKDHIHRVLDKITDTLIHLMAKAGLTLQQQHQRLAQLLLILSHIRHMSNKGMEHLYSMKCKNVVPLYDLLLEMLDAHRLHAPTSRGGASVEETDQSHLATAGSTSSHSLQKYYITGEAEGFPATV
Outline: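 In VM7Luc4E2 cells, 4,000 per well, compounds at 15 concentrations were co-incubated 22hr at 37C with 10.0nM final ICI-182,780. Luminescence from the stably transfected 4×ERE-luciferase reporter was recorded 30min after ONE-Glo addition.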

[7] = qHTS assay to identify small molecule agonists or antagonists of the thyroid stimulating hormone receptor (TSHR) signaling pathway - wild type cell line counter screen (AID 1259384; calls by dose curve)
Outline: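 Wild-type Hek293 cells, 800/well, 18 h at 37C, then compound with Ro20-1724 for 30 min RT. cAMP by HTRF (cAMP-d2/anti-cAMP cryptate), 1 h RT, fluorescence read. 15 concentrations, triplicates.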

[8] = qHTS assay to identify small molecule agonists of the estrogen receptor alpha (ER-alpha) signaling pathway in the presence of an antagonist - cell viability counter screen (AID 1259386);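 further: cells exposed to compounds for 22 h at 37 °C before the viability read; nearly all actives have a fitted effect of over 30% in size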; further: potency means the concentration at half of the fitted maximal effect
Outline: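 Fluorescent CellTiter-Fluor viability signal from VM7Luc4E2 cells, with the reagent added during the final hour of a 22hr compound exposure at 37C in the presence of 10.0nM ICI-182,780.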

[9] = biological target: Progesterone receptor (Homo sapiens) (UniProt P06401); assay: qHTS assay to identify small molecule agonists of the progesterone receptor (PR) signaling pathway (AID 1346784; calls by dose curve; further: nearly all actives have a fitted effect of over 30% in size)
Chain of Progesterone receptor (Homo sapiens) (P06401 whole entry, looked up): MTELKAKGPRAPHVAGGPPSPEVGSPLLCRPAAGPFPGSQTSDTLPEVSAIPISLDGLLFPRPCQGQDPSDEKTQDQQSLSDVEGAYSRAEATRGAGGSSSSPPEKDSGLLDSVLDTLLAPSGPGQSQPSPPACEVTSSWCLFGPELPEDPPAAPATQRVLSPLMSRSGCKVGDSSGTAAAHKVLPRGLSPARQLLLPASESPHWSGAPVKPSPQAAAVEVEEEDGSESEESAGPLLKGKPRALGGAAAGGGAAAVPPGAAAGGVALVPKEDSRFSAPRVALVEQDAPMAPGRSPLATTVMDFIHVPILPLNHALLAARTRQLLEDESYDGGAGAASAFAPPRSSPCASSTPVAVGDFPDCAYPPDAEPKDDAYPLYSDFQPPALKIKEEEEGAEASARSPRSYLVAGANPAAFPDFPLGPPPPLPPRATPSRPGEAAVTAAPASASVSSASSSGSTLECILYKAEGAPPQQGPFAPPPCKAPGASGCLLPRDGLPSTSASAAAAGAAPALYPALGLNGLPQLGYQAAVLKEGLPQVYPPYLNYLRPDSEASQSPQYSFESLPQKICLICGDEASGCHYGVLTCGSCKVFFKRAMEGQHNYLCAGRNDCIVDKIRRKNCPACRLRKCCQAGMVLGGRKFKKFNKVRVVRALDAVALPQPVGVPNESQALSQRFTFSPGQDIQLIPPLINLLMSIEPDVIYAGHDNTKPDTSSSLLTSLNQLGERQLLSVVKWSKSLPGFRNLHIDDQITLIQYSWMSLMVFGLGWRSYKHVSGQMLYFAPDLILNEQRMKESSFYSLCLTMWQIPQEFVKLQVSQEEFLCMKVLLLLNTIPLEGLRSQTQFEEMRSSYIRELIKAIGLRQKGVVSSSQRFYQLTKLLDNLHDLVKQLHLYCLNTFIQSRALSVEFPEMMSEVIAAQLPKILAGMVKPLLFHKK
Outline: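 Using charcoal-stripped serum (2%) to limit endogenous steroids, PR-UAS-bla HEK 293T cells received compounds for 16 hr at 37C after 6 hr plating; beta-lactamase FRET fluorescence was recorded following 2 hr substrate loading at room temperature.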

[10] = biological target: Progesterone receptor (Homo sapiens) (UniProt P06401); assay: qHTS assay to identify small molecule antagonists of the progesterone receptor (PR) signaling pathway (AID 1346795; active means well fitted inhibition curve with a large enough effect in the signal ratio in the repeat runs, not every such curve was filed as active; the % refers to the signal ratio; further: potency means the concentration at half of the fitted maximal effect)
Outline: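 Inhibition of R5020-induced (1 nM final) beta-lactamase reporter signal in PR-UAS-bla HEK293T cells was scored by FRET fluorescence after overnight (16 hr) compound treatment.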

[11] = qHTS assay to identify small molecule antagonists of the progesterone receptor (PR) signaling pathway - cell viability counter screen (AID 1346798); further: series mostly up to about 92 µM; nearly all actives have a fitted effect of over 50% in size
Outline: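 ATP content as viability readout: CellTiter-Glo luminescence, 30 min room temperature, in PR-UAS-bla HEK293T cells after 16 hr compound/R5020 treatment at 37C and 5% CO2.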

[12] = qHTS assay to identify small molecule agonists of the progesterone receptor (PR) signaling pathway - cell viability counter screen (AID 1346799; calls by dose curve; further: nearly all actives have a fitted effect of over 45% in size)
Outline: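 Cytotoxicity in PR-bla HEK293T cells: 16 h compound, 37C; CellTiter-Glo added post-FRET read; luminescence after 30 min RT.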

[13] = qHTS assay to identify small molecule agonists of the TGF-beta/Smad signaling pathway - cell viability counter screen (AID 1346829); further: top concentration of the series differs between compounds; nearly all actives have a fitted effect of over 45% in size
Outline: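 CellTiter-Glo luminescence readout; SBE-bla HEK 293T cells, overnight plating, compound 5 hr at 37 C/5% CO2, then bla substrate 2 hr RT, then CellTiter-Glo 30 min RT.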

[14] = qHTS assay to identify small molecule agonists of the TGF-beta/Smad signaling pathway (AID 1346859; active means well fitted activation curve with a large enough effect in the signal ratio in the repeat runs, not every such curve was filed as active; the % refers to the signal ratio; further: series mostly up to about 77 µM)
Outline: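 Stable Smad binding element-beta-lactamase HEK 293T cells; 5 hr compound exposure at 37 C under 5% CO2; 2 hr room-temperature substrate step; fluorescence excited at 405 nm, collected at 460 nm and 530 nm.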

[15] = biological target: Thyrotropin-releasing hormone receptor (Homo sapiens) (UniProt P34981); assay: qHTS assay to identify small molecule antagonists of the thyrotropin-releasing hormone receptor (TRHR) signaling pathway (AID 1346877; active means well fitted inhibition curve with a large enough effect in the repeat runs, not every such curve was filed as active; further: series mostly up to about 51 µM)
Chain of Thyrotropin-releasing hormone receptor (Homo sapiens) (P34981 whole entry, looked up): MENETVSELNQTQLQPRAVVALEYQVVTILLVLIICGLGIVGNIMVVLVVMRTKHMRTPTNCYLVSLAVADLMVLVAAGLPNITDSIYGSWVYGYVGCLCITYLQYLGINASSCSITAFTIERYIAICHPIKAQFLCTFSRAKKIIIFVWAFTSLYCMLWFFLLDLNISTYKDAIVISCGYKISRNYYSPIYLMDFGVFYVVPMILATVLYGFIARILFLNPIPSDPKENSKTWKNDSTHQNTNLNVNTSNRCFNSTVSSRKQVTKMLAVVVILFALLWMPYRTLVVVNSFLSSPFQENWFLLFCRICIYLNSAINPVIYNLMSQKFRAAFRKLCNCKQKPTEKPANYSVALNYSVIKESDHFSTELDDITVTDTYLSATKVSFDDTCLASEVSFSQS
Outline: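 In this cell-based calcium flux format, HEK293 cells expressing TRHR received test compound for 5 min before the agonist TRH (1 nM final). Dye loading lasted 2 h at 37 °C.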

[16] = biological target: Estrogen receptor beta (Homo sapiens) (UniProt Q92731); assay: qHTS assay to identify small molecule antagonists of the estrogen receptor beta (ER-beta) signaling pathway (AID 1259378; active means well fitted inhibition curve with a large enough effect in the signal ratio in the repeat runs, not every such curve was filed as active; the % refers to the signal ratio; further: potency means the concentration at half of the fitted maximal effect)
Outline: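 ER-beta-UAS-bla HEK293T cells in 2% charcoal-stripped FBS medium treated with compound plus 1nM final 17-beta-estradiol for 16 hr at 37C. Beta-lactamase reporter read by FRET substrate fluorescence after 2 hours at room temperature.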

[17] = biological target: Thyrotropin receptor (Homo sapiens) (UniProt P16473); assay: qHTS assay to identify small molecule antagonists of the thyroid stimulating hormone receptor (TSHR) signaling pathway (AID 1259385; calls by dose curve; further: nearly all actives have a fitted effect of over 20% in size)
Chain of Thyrotropin receptor (Homo sapiens) (P16473 whole entry, looked up): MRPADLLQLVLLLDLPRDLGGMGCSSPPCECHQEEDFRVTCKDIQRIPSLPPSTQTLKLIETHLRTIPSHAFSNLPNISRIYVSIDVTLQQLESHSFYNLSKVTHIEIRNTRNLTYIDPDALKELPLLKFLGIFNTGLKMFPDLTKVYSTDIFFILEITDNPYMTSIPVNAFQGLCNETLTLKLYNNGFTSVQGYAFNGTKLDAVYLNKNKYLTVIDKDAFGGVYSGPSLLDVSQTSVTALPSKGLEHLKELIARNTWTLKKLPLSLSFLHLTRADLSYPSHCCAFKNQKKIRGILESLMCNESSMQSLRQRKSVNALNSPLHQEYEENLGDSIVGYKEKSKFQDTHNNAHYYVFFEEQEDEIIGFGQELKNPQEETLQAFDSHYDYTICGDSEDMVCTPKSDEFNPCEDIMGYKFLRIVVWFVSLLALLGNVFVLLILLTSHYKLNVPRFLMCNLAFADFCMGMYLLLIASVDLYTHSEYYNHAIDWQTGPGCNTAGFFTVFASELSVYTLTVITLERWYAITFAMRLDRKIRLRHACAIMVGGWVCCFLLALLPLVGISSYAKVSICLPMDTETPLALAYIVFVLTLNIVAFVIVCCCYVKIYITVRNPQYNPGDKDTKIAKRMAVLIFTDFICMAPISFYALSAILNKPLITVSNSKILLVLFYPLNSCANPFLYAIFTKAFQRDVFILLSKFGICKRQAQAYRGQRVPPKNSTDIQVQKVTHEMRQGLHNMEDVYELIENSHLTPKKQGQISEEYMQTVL
Outline: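 TSHR-HEK293 cells (800/well) plated 18 h, then compounds with Ro20-1724 and TSH at 1.5 ng/mL final, 30 min at room temperature. cAMP quantified by HTRF (cAMP-d2/anti-cAMP-cryptate, 1 h); 15 concentrations in triplicate.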

[18] = qHTS assay to identify small molecule antagonists of the TGF-beta/Smad signaling pathway - cell viability counter screen (AID 1346824); further: nearly all actives have a fitted effect of over 50% in size
Outline: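 SBE-bla HEK 293T cells, incubated overnight, then compound plus 0.25 ng/mL TGF-beta1 (stock added) for 5 hr at 37 C. Viability was read in the same wells by CellTiter-Glo luminescence after 30 min at room temperature.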

[19] = biological target: Androgen receptor (Homo sapiens) (UniProt P10275); assay: qHTS assay to identify small molecule agonists of the androgen receptor (AR) signaling pathway in the presence of an antagonist (AID 1259381; calls by dose curve; further: nearly all actives have a fitted effect of over 15% in size)
Chain of Androgen receptor (Homo sapiens) (P10275 whole entry, looked up): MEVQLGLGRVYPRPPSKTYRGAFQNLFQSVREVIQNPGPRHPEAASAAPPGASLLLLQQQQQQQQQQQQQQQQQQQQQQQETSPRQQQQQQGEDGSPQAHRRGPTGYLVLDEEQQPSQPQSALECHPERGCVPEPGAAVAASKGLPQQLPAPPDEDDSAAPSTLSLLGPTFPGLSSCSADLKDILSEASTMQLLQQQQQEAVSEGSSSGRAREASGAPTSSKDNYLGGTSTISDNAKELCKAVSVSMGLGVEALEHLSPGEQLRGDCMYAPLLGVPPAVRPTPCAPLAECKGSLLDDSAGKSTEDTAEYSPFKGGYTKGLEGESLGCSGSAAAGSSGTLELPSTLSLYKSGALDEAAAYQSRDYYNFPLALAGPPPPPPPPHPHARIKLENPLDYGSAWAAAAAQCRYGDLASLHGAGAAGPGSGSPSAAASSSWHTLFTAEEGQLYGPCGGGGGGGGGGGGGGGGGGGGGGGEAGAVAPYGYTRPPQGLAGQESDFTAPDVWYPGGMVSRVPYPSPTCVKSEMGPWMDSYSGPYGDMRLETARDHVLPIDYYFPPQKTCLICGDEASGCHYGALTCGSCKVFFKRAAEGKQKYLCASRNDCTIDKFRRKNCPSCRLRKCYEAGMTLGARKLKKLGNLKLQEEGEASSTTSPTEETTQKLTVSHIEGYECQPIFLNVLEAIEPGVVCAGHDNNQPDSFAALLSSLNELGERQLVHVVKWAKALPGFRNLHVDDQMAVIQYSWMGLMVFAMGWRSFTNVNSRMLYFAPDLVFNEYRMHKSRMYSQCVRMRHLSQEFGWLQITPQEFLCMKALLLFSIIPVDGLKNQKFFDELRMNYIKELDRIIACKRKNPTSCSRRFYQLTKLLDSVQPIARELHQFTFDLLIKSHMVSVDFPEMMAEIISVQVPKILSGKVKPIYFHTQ
Outline: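 Here, 15-concentration compound series were pin-transferred onto MDA-kb2 MMTV-luciferase cells already dosed with nilutamide (3.0uM final). After 16hr at 37C, ONE-Glo was added and luminescence read 30min later at room temperature.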

SMILES	Potency [1]	Potency [2]	Potency [3]	Potency [4]	Potency [5]	Potency [6]	outcome [7]	Potency [8]	Potency [9]	Potency [10]	Potency [11]	Potency [12]	outcome [13]	outcome [14]	outcome [15]	Potency [16]	Potency [17]	outcome [18]	Potency [19]
CCc1c2c(nc3ccc(OC(=O)N4CCC(N5CCCCC5)CC4)cc13)-c1cc3c(c(=O)n1C2)COC(=O)[C@]3(O)CC	inactive	inactive	inactive	inactive	inactive	inactive	inactive	inactive	inactive	inactive	inactive	inactive	inactive	inactive	inactive				
O=C(O)C(Cc1cc(I)c(O)c(I)c1)c1ccccc1 (stereo unspecified)	inactive	inactive	inactive	inactive	inactive	inactive	inactive	inactive	inactive			inactive	inactive	inactive		inactive	inactive	inactive	
CN1C(=O)CC(C)(c2ccccc2)C1=O (stereo unspecified)	inactive	inactive	inactive	inactive	inactive	inactive	inactive	inactive	inactive	inactive	inactive	inactive	inactive	inactive		inactive	inactive	inactive	
Cc1cc2nc3ccc(=[N+](C)C)cc-3sc2cc1N	inactive	inactive	3.76 µM (active)	4.22 µM (active)		inactive		29.8 µM (active)				inactive	inactive	inactive				inactive	inactive
C[N+]1(C)CCC(=C(c2ccccc2)c2ccccc2)CC1	inactive	inactive	inactive	inactive	inactive		inactive	inactive		inactive	inactive	inactive	inactive	inactive	inactive	inactive	inactive	inactive	
C1COCO1	inactive	inactive	inactive	inactive	inactive	inactive	inactive	inactive	inactive	inactive	inactive	inactive	inactive	inactive	inactive		inactive	inactive	
CCOC(=O)/C=C/C(=O)O	inactive	inactive	inactive	inactive	inactive		inactive	inactive		inactive		inactive	inactive	inactive	inactive		inactive	inactive	inactive
CO[Si](C)(OC)OC	inactive	inactive	inactive	inactive	inactive	inactive	inactive	inactive		inactive	inactive	inactive	inactive	inactive			inactive	inactive	
CC(C)(CCl)c1ccccc1	inactive	inactive	inactive	inactive	inactive		inactive	inactive		inactive	inactive	inactive	inactive	inactive	inactive	inactive	inactive	inactive	
O=C(N[C@@H](c1ccccc1)[C@@H]1CCCCN1)c1cccc(C(F)(F)F)c1Cl	inactive	inactive	17.2 µM (active)	54.5 µM (active)	61.1 µM (active)	inactive	inactive		inactive	34.4 µM (active)			inactive	inactive	inactive	43.3 µM (active)	inactive	inactive	
CCC(C(=O)OCCN(CC)CC)c1ccccc1 (stereo unspecified)	inactive	inactive	inactive	inactive	inactive	inactive	inactive	inactive	inactive	inactive		inactive	inactive	inactive	inactive	inactive	inactive	inactive	
Brc1cc(-c2ccc(Br)c(Br)c2Br)cc(Br)c1Br	inactive	inactive	inactive	inactive	inactive	inactive	inactive	inactive	inactive		inactive	inactive	inactive	inactive	inactive		inactive	inactive	
COC(=O)Nc1nc2ccc(C(=O)c3cccs3)cc2[nH]1	inactive	inactive	inactive	inactive	inactive		inactive	inactive					inactive	inactive			inactive	inactive	
Cc1occc1C(=O)Nc1ccc(C(=O)N2CCC(F)(F)/C(=C\C(=O)N3CCC(N4CCCCC4)CC3)c3ccccc32)cc1	inactive	inactive	inactive		inactive		inactive	inactive		inactive			inactive	inactive	inactive	inactive	inactive	inactive	inactive
CCOC(=O)[C@@H](C)Oc1ccc(Oc2nc3ccc(Cl)cc3o2)cc1	inactive	inactive	inactive	inactive	inactive			inactive			inactive		inactive	inactive	inactive			inactive	
CCCCCCCCCOC(C)=O	inactive	inactive	inactive	inactive	inactive		inactive	inactive	inactive	inactive	inactive	inactive	inactive	inactive			inactive	inactive	
